A selection: hits, their analogues and other compounds. The true share with any hit is near 15%.
Pf growth 96h: P. falciparum growth inhibition at 96 hour, primary screen for plastid delayed-death inhibitors | Potency, µM (titrated, usually from 28.7 µM), without a hit: top-dose activity change, negative = inhibition, hits mostly inhibitors | 320,000 tested, 6.9% active | AID 504834 | P. falciparum luciferase reporter growth, 96 h; note: potency is the fitted concentration of half-maximal effect; % is set by controls: 0 for no effect and ±100 for the full control effect
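Parasite growth measured via integrated firefly luciferase reporter in P. falciparum. Infected erythrocytes at 2% hematocrit, 0.05% parasitemia final were treated 96 hours at 37 C under 5% CO2, and luminescence was read.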
SARS PLP yeast: inhibitors of SARS-CoV papain-like protease in yeast; AID 485353; S. cerevisiae expressing SARS-CoV PLpro, growth rescue; 330,000 tested, 0.19% active; Potency, µM (highest dose often 32.9 µM), without a hit: at the top dose activity, positive = growth rescue, hits mostly activators; calls by dose curve; note: potency is the fitted concentration of half-maximal effect; 0% is about no effect; nearly all actives have a fitted effect of over 55% in size
HCV inhibitor: inhibitors of hepatitis C virus infection; Huh7.5.1 HCVcc-Cre infection, luciferase reporter, 44 h; Potency, µM (highest dose often 41.8 µM), inactives show top-dose activity change, negative = inhibition, usual class: inhibitors; 340,000 tested, 3.4% active; note: potency is the fitted concentration of half-maximal effect; % is set by controls: 0 for no effect and ±100 for the full control effect
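Cells (1,000/well) were plated 4 h before compound, then infected with HCVcc-Cre virus (~0.5 moi). After 44 h further culture, infection was read as luciferase luminescence following a 15 min substrate incubation at room temperature.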
HCMV inh: inhibitors of human cytomegalovirus; HFF cells, HCMV-luciferase reporter, 72 h; hits give low values; activity change, negative = inhibition, % at 57.5 µM; 410,000 tested, 4.5% active; in the data active = activity change below about -60%; inconclusive = no clear call, values can overlap the other calls; inactive = above about -39%; note: % is set by controls: 0 for no effect and ±100 for the full control effect
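Two compound doses tested in HFFs infected with HCMV-luciferase, MOI 1 PFU/cell, 72 h at 37C. Lysate luminescence read with OneGlo; data normalized against buffer-only and 10uM Salinomycin inhibitor controls.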
Sm TGR block: S. mansoni TGR enzyme inhibition; purified TGR, DTNB reduction, TNB absorbance 405 nm; Potency, µM (highest dose often 114 µM), without a hit: top-dose activity change, negative = inhibition, actives largely listed as inhibitors; 360,000 tested, 3% active; note: potency is the fitted concentration of half-maximal effect; % is set by controls: 0 for no effect and ±100 for the full control effect; nearly all actives have a fitted effect of over 60% in size
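TGR 20 nM + NADPH 100 uM (dispensed conc.), cpd preinc 15 min RT; start with NADPH (500 uM addition) then DTNB (15 mM addition). Kinetic TNB absorbance, 405 nm filter. Four-parameter Hill fit across titration.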
Pf growth 48h: P. falciparum growth inhibition at 48 hours (one generation); P. falciparum luciferase growth in erythrocytes, 48 h; Potency, µM (doses to about 28.7 µM), inactives show top-dose activity change, negative = inhibition, hits mostly inhibitors; 310,000 tested, 5.9% active; AID 504832; note: potency is the fitted concentration of half-maximal effect; % is set by controls: 0 for no effect and ±100 for the full control effect
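Compounds are pin-transferred into medium, infected erythrocytes (2% hematocrit, 0.1% parasitemia final) are added, and plates sit one parasite generation at 37 C in 5% CO2. Detection reagent is then added and luminescence measured.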
* hit, by the source's call; ? = inconclusive; . = no result given; [ ] = dose if it differs, or a comment. Unless noted, calls come from the whole dose curve; as a rule, active = well fitted curve in the direction sought with a large enough effect; inconclusive = small, poorly fitted or top-dose-only effect, or another doubt; inactive = no such curve, though single readings can be large; an effect the other way counts as inactive or inconclusive.

SMILES | Pf growth 96h | SARS PLP yeast | HCV inhibitor | HCMV inh | Sm TGR block | Pf growth 48h
C#CCOc1ccc(C2C3=C(CC(C)(C)CC3=O)N(CC(=O)O)C3=C2C(=O)CC(C)(C)C3)cc1OC | ? | 1% | 1% | -3 | 35µM* | -2%
O=C(CSCc1cccc(CSCC(=O)Nc2ccccc2)n1)Nc1ccccc1 | ? | -5% | -5% | -5 | -26% | .
Cc1ccc(NC(=O)CN2CCC(NC(=O)C3CCCCC3)CC2)c(Br)c1 | 12µM* | -7% | -4% | ? | -14% | -2%
Cc1ccc(C)c(CN2CCC(CNC(=O)Nc3ccc(C)c(C)c3)CC2)c1 | 14% | 0% | -27% | -8 | 3% | 4.1µM*
CC(C)C[C@H]1CN([C@@H](CC(C)C)CN2CCC[C@@H]2CN2C(=S)NC[C@@H]2Cc2ccc(O)cc2)C(=S)N1CC1CCCCC1 | . | . | . | -22 | . | .
COc1ccc(CCNC(=O)CCc2cn(Cc3ccc(F)cc3)c3ccccc23)cc1OC | . | . | . | -20 | -14% | .
COc1ccc(NC(=O)C2CCCN2S(=O)(=O)c2ccc3nc(-c4ccccc4)[nH]c3c2)cc1 (stereo not given) | . | . | . | 18 | 10% | .
Cc1nc(CN(C)Cc2nc(Cc3ccccc3Cl)no2)cs1 | -1% | 1% | 10% | ? | -3%[57.1 µM] | 1%
CC1=Nc2nc(N3CCCCC3)c(C#N)c3c4c(nc(c23)N1)N(c1ccc(C(C)C)cc1)C(=O)C4 | 1.2µM* | -3% | -16% | -26 | -4% | ?
O=C(OCC(=O)N1CCc2ccccc21)c1c2c(nc3ccccc13)CCCC2 | ? | -18% | 2µM* | -7 | -6% | 8.3µM*
CC(C)c1ccccc1NC(=O)COC(=O)COc1ccccc1[N+](=O)[O-] | 26% | -2% | -2% | 5 | -6% | -3%
COc1ccc(N(C)S(=O)(=O)c2cccc(C(=O)N(C)Cc3ccc(C)o3)c2)cc1 | -18% | 1% | -17% | -1 | -22% | ?
Cc1ccc(S(=O)(=O)N(CC(O)CN2CCCC2)c2ccccc2)cc1 (stereo not given) | 83% | 1% | 17% | 14 | -1%[11.4 µM] | .
CCOc1ccc(CNS(=O)(=O)c2cc(-c3cc(C)no3)ccc2OC)cc1OC | 32% | 17% | -11% | 63 | -3% | -5%
COc1ccc(Cl)cc1N(CC(=O)NC(C)(C)C)S(=O)(=O)c1ccc(C)c([N+](=O)[O-])c1 | 4% | -1% | 1% | -76* | -23% | ?
O=C(Nc1cc(F)ccc1F)N1CC(=O)N2[C@@H](CO)[C@H](c3ccc(Br)cc3)[C@@H]2C1 | . | . | . | 4 | . | .
Cc1noc(C)c1C(=O)NCc1ccccc1F | 50% | 0% | 4% | -69* | 10% | -7%
CC(C)n1c(NCc2cc(Cl)ccc2O)nc2ccccc21 | 26% | 13% | ? | 5 | -22% | .
COc1cc(/C=N/NC(=O)c2cccc(NC(=O)c3ccccc3)c2)ccc1O | 13% | 1% | 14% | -82* | 3% | -10%
Cc1cc(Nc2ccc(C(=O)O)cc2)nc(N)n1 | 22% | ? | 1% | 30 | 3% | 1%
COc1ccc(NC(=O)c2sc3nc(C)nc(N4CCN(c5ccccn5)CC4)c3c2C)cc1Cl | -23% | -3% | ? | -38 | 0% | 1.9µM*
CCOc1ccc(NC(=O)c2ccc(NS(=O)(=O)c3cccs3)cc2)cc1 | 0.83µM* | 5% | -13% | -8 | 11% | -3%
C[C@H]1CN([C@@H](C)CO)C(=O)CCCn2nncc2CO[C@H]1CN(C)S(=O)(=O)c1ccc(Oc2ccccc2)nc1 | . | . | . | -7 | . | .
COc1ccc(NC(=O)N(C)[C@H]2C[C@H]3c4[nH]c5ccc(-c6ccc(OC)cc6)cc5c4CCN3C(=O)[C@H]2[C@H](C)O)cc1 | . | . | . | -68* | . | .
Cc1[nH]n(C(N)=S)c(=O)c1N=Nc1cccc(C(F)(F)F)c1 | ? | 0% | -24% | -9 | -1% | 1.3µM*
SMILES | Pf growth 96h | SARS PLP yeast | HCV inhibitor | HCMV inh | Sm TGR block | Pf growth 48h
C/C(=N\Nc1ccc(S(=O)(=O)N2CCCCC2)cn1)c1cccc(Br)c1 | ? | -15% | ? | -22 | 4% | 10µM*
CN1CCN(c2nccc3[nH]c(-c4ccccc4Cl)nc23)CC1 | . | . | . | -5 | . | .
O=C(Nc1ccc2c(c1)CCC2)C1CCCN(c2ncccn2)C1 (stereo not given) | 125% | 12% | -19% | 123 | 7% | 92%
CN1CCN(C(=O)C2CCC(=O)N(Cc3cccc(C(F)(F)F)c3)C2)CC1 (stereo not given) | -21% | 3% | -6% | -7 | 7.9µM* | 3%
CCOC(=O)N1CCN(C2=C(NS(=O)(=O)c3ccc(NC(C)=O)cc3)C(=O)c3ccccc3C2=O)CC1 | 9.3µM* | 2% | -29% | ? | ? | ?
O=C(NCC(=O)N1CC(O)CC1C(=O)N1CC(O)CC1C(=O)OCc1ccccc1)OCc1ccccc1 (stereo not given) | 11% | -2% | 3% | -34 | -1% | 9%
O=C(O)CCc1ccc(-c2ccc(Br)cc2)n1Cc1ccco1 | 10% | -10% | 18% | 1 | 50µM* | 5%
CCOc1ccccc1/C=C/c1onc(C)c1S(=O)(=O)N1CCC(C(=O)NC(C)C)CC1 | 57% | -2% | ? | -9 | -16% | ?
CC(Oc1ccccc1)C(=O)Nc1nc(-c2ccccn2)cs1 (stereo not given) | 2.3µM* | -11% | ? | ? | -12% | 1.9µM*
CCOC(=O)Cc1csc(NC(=S)NC(=O)c2ccc(F)cc2)n1 | ? | 4% | -6% | -62* | ? | ?
CCOC(=O)Cc1csc(NC(=S)NC(=O)c2cc(OC)c(OC)c(OC)c2)n1 | 12% | -1% | -10% | 26 | -10% | -8%
CC(=O)c1c(C)oc2c(Br)cc(NS(=O)(=O)c3ccc(Br)cc3)cc12 | . | . | . | 12 | 5.6µM* | .
Cc1ccc(C2CC(c3ccccc3)n3ncnc3N2)cc1 (stereo not given) | 13µM* | 0% | -3% | -17 | -6% | -2%
CC(=O)[C@]1(O)Cc2c(O)c3c(c(O)c2[C@@H](O[C@H]2C[C@H](N)[C@H](O)[C@H](C)O2)C1)C(=O)c1ccccc1C3=O | 2.7µM* | . | 11µM* | . | . | 3.8µM*
CCOC(=O)C1=C(COC(=O)CCOc2ccc(OC)cc2)NC(=O)NC1C (stereo not given) | -19% | -3% | 9% | 34 | -1% | -23%
COc1ccc(-c2cc(C(=O)Nc3cccc(S(=O)(=O)NCc4ccco4)c3)c3ccccc3n2)cc1OC | ? | 1% | ? | 15 | ? | 2.1µM*
COc1ccc(OC)c(NC(=O)c2cccc(S(=O)(=O)N(Cc3ccccc3)c3ccccc3OC)c2)c1 | 7.4µM* | -3% | -13% | 5 | -6% | 15µM*
O=C(CCC(=O)Nc1cccc(C(F)(F)F)c1)NCC1CCCO1 (stereo not given) | 4% | -1% | 13% | 10 | -17% | 14%

Screening data as filed in PubChem.
